This is an account of results in PubChem BioAssay (NCI).

The structures appear in SMILES notation. Compounds without any hit were thinned out: in the full panel of roughly 83,000, 20% have a hit.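 The test compound was applied at a single concentration to cells in 96-well plates for 48 hours, and percent growth was recorded.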 Unmarked numbers belong to inactive results. Calls of active or inactive are those of the source. The calls were made as follows: active = growth percent below 10; inactive = the rest.

Test systems include DU-145 prostate; K-562 leukemia; MALME-3M melanoma; MDA-MB-231 breast; RXF 393 renal; SF-268 CNS; SF-295 CNS; SF-539 CNS; UACC-257 melanoma; M14 melanoma; HCT-15 colon; SNB-75 CNS; SNB-19 CNS; U251 CNS; PC-3 prostate; SK-MEL-5 melanoma; UACC-62 melanoma; LOX IMVI melanoma; SK-MEL-28 melanoma; HT29 colon.
Assay in all cases: NCI-60 one-dose screen, 48 h (100 = growth as untreated, 0 = no growth, -100 = all killed)
Common to all, as to settings: 10 µM unless noted

With `Cc1cc(NCc2cc(Nc3ccnc4cc(Cl)ccc34)ccc2F)nc(N2CCN(c3ccccc3)CC2)n1`, the growth in the assay with DU-145 prostate is 72.5%; in the assay on K-562 leukemia, -0.109% (active); in the assay with MALME-3M melanoma it was 84.4%; in the assay on MDA-MB-231 breast, 17.2%; in the assay on RXF 393 renal, 47.4%; in the assay on SF-268 CNS, 65.3%. Besides, the growth in the assay on SF-295 CNS is 27.3%; in the assay on SF-539 CNS it was 61.9%; in the assay with UACC-257 melanoma, 73.7%; with M14 melanoma, 43.4%; with HCT-15 colon, 15.6%; with SNB-75 CNS it was 57.7%. The growth in the assay with SNB-19 CNS was 76.5%; in the assay with U251 CNS, 10.5%; with PC-3 prostate, 42.7%; with SK-MEL-5 melanoma it was 53.3%; in the assay on UACC-62 melanoma, 70.6%; in the assay on LOX IMVI melanoma it was -84.6% (active). Besides, the growth in the assay with SK-MEL-28 melanoma is 69.7%.
As to `O=Cc1ccc(O)c2ncccc12`, the growth was 41.9% in the assay with DU-145 prostate; -23.6% (active) in the assay on K-562 leukemia; 19% in the assay on MALME-3M melanoma; 54.2% in the assay with MDA-MB-231 breast; 76.6% in the assay with RXF 393 renal; 19.1% with SF-268 CNS. Moreover, the growth was 29.2% with SF-295 CNS; 25.1% with SF-539 CNS; 27.9% with UACC-257 melanoma; 21.4% in the assay on M14 melanoma; 22.9% in the assay with HCT-15 colon; 73.9% in the assay on SNB-75 CNS. Besides, the growth was 68.1% in the assay on SNB-19 CNS; 25.3% in the assay with U251 CNS; 16.6% with PC-3 prostate; 44% with SK-MEL-5 melanoma; 45.1% in the assay on UACC-62 melanoma; -68.5% (active) with LOX IMVI melanoma. Besides, in the assay on SK-MEL-28 melanoma, the growth was 38.6%.
On to `CCc1ccccc1-n1c(N)c(C#N)c(-c2ccc(N(C)C)cc2)c(C#N)c1=O`, for which the growth in the assay with DU-145 prostate was 103%; in the assay on K-562 leukemia it was 89.3%; in the assay on MALME-3M melanoma, 91%; in the assay with MDA-MB-231 breast, 91.3%; with RXF 393 renal, 89.6%; with SF-268 CNS it was 95.6%. The growth in the assay with SF-295 CNS was 98.3%; with SF-539 CNS, 90.2%; with UACC-257 melanoma it was 101%; with M14 melanoma it was 101%; in the assay on HCT-15 colon, 97.7%; in the assay on HT29 colon, 101%. Also, the growth is 101% in the assay with SNB-19 CNS; 91.1% with U251 CNS; 82.6% in the assay on PC-3 prostate; 88% in the assay with UACC-62 melanoma; 92.7% with LOX IMVI melanoma; 100% in the assay on SK-MEL-28 melanoma.
In the case of `COc1cc2c(cc1-c1c(C)noc1C)ncc1nc(C3CCCCC3)n(C3CCC(OC(F)F)CC3)c12` (configuration not stated), the growth in the assay with DU-145 prostate is 63%; with K-562 leukemia, 20.1%; with MALME-3M melanoma, 41.7%; in the assay with MDA-MB-231 breast, 35.9%; in the assay with RXF 393 renal, 36.5%; with SF-268 CNS it was 57%. For the same compound, the growth with SF-295 CNS was 33.9%; in the assay on SF-539 CNS it was 47%; in the assay on UACC-257 melanoma, 40.3%; in the assay with M14 melanoma, 39.6%; with HCT-15 colon it was 25.3%; with SNB-75 CNS, 23.3%. For the same compound, the growth is 55.8% in the assay on SNB-19 CNS; 25.1% in the assay on U251 CNS; 16.8% with PC-3 prostate; 9.79% (active) in the assay on SK-MEL-5 melanoma; 22.3% in the assay with UACC-62 melanoma; 46.6% with SK-MEL-28 melanoma.
`Cc1ccc(NCCN(C)C)c2c(=O)c3ccccc3sc12`: the growth in the assay with DU-145 prostate is 23.8%; in the assay on K-562 leukemia, 21.3%; in the assay on MALME-3M melanoma, 76.4%; in the assay on MDA-MB-231 breast, 24.3%; in the assay on RXF 393 renal, 2.41% (active); in the assay on SF-268 CNS, 17.1%. Moreover, the growth in the assay on SF-295 CNS was 29.4%; with SF-539 CNS, 30.8%; in the assay on UACC-257 melanoma, 1.5% (active); in the assay with M14 melanoma, 5.06% (active); with HCT-15 colon, 6.89% (active); in the assay with SNB-75 CNS it was 41.2%. In addition, the growth with SNB-19 CNS was 20.2%; with U251 CNS it was 10.8%; in the assay on PC-3 prostate, 36.2%; in the assay on SK-MEL-5 melanoma, -73.6% (active); in the assay with UACC-62 melanoma, -5.6% (active); with LOX IMVI melanoma, -41.6% (active). In addition, the growth in the assay with SK-MEL-28 melanoma was 2.84% (active).
Turning to `COc1cccc(-c2nn(-c3ccccc3)cc2-c2ccnc(NCCCNC(=O)Nc3ccc(Cl)c(Cl)c3)c2)c1`, the growth in the assay on DU-145 prostate was 22.1%; in the assay on K-562 leukemia it was -13.6% (active); in the assay with MALME-3M melanoma it was -27.1% (active); in the assay with MDA-MB-231 breast it was -37.2% (active); with RXF 393 renal, 9.74% (active); with SF-268 CNS it was 13.9%. The growth in the assay with SF-295 CNS was -4.97% (active); in the assay on SF-539 CNS, 1.74% (active); in the assay with UACC-257 melanoma, -29.6% (active); in the assay with M14 melanoma it was -52% (active); in the assay on HCT-15 colon, 6.61% (active); in the assay with SNB-75 CNS it was 25.4%. Besides, the growth was 27.7% in the assay on SNB-19 CNS; -15.5% (active) in the assay on U251 CNS; 6.51% (active) in the assay with PC-3 prostate; -26.4% (active) in the assay on SK-MEL-5 melanoma; -29.7% (active) with UACC-62 melanoma; -92.1% (active) with LOX IMVI melanoma. Also, the growth in the assay on SK-MEL-28 melanoma is -29.2% (active).
As to `COC(=O)/C=C1\S/C(=N\NS(=O)(=O)c2ccc(C)cc2)N(c2ccccc2)C1=O`, the growth in the assay with DU-145 prostate is 105%; in the assay on K-562 leukemia it was 84.5%; in the assay with MALME-3M melanoma, 110%; in the assay on MDA-MB-231 breast, 109%; with RXF 393 renal it was 111%; in the assay on SF-268 CNS, 98%. Also, the growth in the assay on SF-295 CNS was 105%; in the assay on SF-539 CNS, 100%; with UACC-257 melanoma it was 99.5%; with M14 melanoma it was 107%; in the assay on HCT-15 colon it was 98.7%; in the assay on HT29 colon it was 117%. Also, the growth in the assay with SNB-19 CNS was 97%; with U251 CNS, 102%; in the assay with PC-3 prostate, 96.4%; in the assay on UACC-62 melanoma, 95.2%; in the assay with LOX IMVI melanoma it was 98.7%; in the assay with SK-MEL-28 melanoma it was 104%.
As for `COc1cccc(-c2nn(-c3ccccc3)cc2-c2ccnc(NCCNC(=O)c3ccccc3)c2)c1`, the growth with DU-145 prostate was 74.5%; in the assay on K-562 leukemia, 38.2%; with MALME-3M melanoma, 95.7%; with MDA-MB-231 breast, 55.3%; in the assay with RXF 393 renal, 79.9%; in the assay on SF-268 CNS it was 78.3%. The growth in the assay with SF-295 CNS was 62.1%; in the assay with SF-539 CNS it was 96.9%; with UACC-257 melanoma, 49.7%; in the assay on M14 melanoma it was 55.3%; in the assay with HCT-15 colon it was 50.5%; in the assay with SNB-75 CNS, 71.1%. Moreover, the growth in the assay on SNB-19 CNS was 72.3%; in the assay with U251 CNS it was 47.9%; with PC-3 prostate, 37.7%; with SK-MEL-5 melanoma, 34.5%; in the assay on UACC-62 melanoma, 57.2%; in the assay with LOX IMVI melanoma it was 68.7%. In addition, in the assay with SK-MEL-28 melanoma, the growth is 88.3%.
As for `O=C(Nc1cccc2c(O)c(N=Nc3ccc(S(=O)(=O)Nc4nccs4)cc3)cc(N=Nc3ccc(S(=O)(=O)Nc4nccs4)cc3)c12)C(Cl)Cl`, the growth in the assay with DU-145 prostate was 33.8%; with K-562 leukemia, 143%; in the assay with MALME-3M melanoma, 138%; in the assay on MDA-MB-231 breast, 92.3%; in the assay on RXF 393 renal, 71.2%; in the assay on SF-268 CNS, 66.2%. Besides, the growth in the assay on SF-295 CNS is 78.2%; in the assay on SF-539 CNS it was 86.6%; in the assay on UACC-257 melanoma, 80.6%; with M14 melanoma, 110%; in the assay on HCT-15 colon it was 60.2%; with SNB-75 CNS it was 83%. Moreover, the growth with SNB-19 CNS was 73.6%; in the assay on U251 CNS it was 63.1%; with PC-3 prostate it was 15.7%; in the assay with SK-MEL-5 melanoma, 85.2%; with UACC-62 melanoma it was 89%; with SK-MEL-28 melanoma it was 82.9%.
